Of roughly 8,800 targets only a part is listed; those with a hit were picked by preference. About 0.5% of all pairs of compound and target were hits.

Chain of UniProt P04183 (P04183 whole entry, looked up): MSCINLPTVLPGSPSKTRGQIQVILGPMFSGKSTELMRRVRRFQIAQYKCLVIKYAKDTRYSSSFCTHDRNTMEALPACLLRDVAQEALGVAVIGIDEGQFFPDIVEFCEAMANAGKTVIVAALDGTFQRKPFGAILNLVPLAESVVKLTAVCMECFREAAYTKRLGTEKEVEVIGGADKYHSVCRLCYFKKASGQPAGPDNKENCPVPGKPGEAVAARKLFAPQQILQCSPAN
Chain of UniProt Q9NX07 (Q9NX07 whole entry, looked up): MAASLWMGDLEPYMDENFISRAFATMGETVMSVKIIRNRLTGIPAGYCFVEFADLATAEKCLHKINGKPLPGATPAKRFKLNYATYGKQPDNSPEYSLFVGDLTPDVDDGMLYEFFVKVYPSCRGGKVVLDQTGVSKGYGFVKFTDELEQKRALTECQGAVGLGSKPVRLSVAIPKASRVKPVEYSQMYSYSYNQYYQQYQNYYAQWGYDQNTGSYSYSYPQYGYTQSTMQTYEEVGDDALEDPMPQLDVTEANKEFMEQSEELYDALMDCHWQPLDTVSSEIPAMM
Chain of UniProt Q14166 (Q14166 whole entry, looked up): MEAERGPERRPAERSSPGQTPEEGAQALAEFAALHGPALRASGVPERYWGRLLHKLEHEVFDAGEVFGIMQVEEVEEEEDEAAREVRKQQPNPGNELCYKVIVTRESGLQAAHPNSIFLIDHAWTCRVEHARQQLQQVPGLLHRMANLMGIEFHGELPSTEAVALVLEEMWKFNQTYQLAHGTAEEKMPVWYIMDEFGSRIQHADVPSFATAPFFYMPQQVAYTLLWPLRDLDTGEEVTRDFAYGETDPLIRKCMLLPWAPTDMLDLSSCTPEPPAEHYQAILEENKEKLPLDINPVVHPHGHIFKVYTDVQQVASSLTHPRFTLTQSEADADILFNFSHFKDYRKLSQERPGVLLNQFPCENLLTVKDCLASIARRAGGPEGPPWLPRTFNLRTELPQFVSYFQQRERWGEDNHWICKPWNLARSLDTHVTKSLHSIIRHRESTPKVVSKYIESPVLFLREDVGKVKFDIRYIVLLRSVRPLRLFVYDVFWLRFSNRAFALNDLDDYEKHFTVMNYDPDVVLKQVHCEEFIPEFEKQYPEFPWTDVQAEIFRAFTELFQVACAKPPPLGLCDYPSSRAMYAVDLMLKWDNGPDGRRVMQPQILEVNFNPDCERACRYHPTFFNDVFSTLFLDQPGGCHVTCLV
Chain of UniProt P67936 (P67936 whole entry, looked up): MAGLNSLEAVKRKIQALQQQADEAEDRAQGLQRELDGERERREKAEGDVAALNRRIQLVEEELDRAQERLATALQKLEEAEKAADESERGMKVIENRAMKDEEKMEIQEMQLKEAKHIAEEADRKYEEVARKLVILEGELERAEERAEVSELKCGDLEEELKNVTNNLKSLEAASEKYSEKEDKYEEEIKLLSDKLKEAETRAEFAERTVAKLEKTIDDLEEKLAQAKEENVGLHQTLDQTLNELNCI
Chain of UniProt A6NHL2 (A6NHL2 whole entry, looked up): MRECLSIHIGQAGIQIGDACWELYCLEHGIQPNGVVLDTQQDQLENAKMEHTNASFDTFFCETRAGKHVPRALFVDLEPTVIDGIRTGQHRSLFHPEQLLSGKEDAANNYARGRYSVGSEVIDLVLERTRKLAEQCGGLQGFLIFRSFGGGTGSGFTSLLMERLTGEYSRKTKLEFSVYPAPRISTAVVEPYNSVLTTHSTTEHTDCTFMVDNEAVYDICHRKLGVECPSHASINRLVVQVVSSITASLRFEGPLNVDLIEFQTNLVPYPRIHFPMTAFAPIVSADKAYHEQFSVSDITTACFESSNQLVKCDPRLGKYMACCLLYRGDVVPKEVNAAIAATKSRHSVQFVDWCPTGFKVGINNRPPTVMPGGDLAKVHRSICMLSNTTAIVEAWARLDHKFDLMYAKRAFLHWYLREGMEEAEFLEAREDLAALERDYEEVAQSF
Chain of UniProt Q9UNY4 (Q9UNY4 whole entry, looked up): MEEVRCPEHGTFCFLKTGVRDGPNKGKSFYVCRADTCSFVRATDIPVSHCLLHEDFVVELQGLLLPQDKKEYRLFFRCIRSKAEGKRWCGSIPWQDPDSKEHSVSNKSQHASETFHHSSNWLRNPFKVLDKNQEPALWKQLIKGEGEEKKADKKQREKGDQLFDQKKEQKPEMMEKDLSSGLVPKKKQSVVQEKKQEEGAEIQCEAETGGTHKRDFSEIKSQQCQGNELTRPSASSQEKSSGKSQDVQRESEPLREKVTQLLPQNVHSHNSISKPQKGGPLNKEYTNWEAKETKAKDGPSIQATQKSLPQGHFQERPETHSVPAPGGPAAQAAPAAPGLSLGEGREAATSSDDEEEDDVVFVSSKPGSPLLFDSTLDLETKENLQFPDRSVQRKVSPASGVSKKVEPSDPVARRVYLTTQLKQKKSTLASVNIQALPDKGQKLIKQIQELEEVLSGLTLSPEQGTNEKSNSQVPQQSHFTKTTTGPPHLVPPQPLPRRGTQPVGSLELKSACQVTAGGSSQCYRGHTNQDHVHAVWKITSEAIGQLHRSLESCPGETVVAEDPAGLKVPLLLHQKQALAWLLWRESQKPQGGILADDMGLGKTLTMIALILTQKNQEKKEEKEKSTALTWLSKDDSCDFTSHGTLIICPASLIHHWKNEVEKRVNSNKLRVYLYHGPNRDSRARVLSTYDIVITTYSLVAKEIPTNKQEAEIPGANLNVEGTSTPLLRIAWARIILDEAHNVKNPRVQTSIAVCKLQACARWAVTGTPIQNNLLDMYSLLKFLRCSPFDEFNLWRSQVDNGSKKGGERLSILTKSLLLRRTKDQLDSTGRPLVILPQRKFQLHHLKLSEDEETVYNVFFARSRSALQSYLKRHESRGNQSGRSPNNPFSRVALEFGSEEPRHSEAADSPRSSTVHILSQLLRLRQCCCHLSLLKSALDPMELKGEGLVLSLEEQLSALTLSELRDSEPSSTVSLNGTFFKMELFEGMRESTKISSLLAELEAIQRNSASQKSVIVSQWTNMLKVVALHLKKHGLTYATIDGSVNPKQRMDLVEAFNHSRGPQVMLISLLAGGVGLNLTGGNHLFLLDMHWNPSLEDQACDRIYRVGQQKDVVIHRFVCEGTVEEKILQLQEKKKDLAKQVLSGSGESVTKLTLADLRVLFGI
Chain of UniProt P68363 (P68363 whole entry, looked up): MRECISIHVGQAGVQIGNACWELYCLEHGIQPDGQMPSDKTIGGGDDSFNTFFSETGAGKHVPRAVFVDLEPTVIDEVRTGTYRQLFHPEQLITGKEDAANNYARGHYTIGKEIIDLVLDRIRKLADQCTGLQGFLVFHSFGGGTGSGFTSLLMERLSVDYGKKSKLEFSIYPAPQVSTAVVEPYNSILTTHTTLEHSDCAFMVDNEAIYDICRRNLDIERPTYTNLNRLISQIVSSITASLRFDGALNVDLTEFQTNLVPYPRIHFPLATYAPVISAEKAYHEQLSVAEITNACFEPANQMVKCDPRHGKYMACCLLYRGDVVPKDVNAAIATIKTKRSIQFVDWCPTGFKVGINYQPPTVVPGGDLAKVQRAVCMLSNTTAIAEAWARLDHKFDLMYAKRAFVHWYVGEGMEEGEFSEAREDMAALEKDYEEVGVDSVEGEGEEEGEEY
Chain of UniProt Q9UNS1 (Q9UNS1 whole entry, looked up): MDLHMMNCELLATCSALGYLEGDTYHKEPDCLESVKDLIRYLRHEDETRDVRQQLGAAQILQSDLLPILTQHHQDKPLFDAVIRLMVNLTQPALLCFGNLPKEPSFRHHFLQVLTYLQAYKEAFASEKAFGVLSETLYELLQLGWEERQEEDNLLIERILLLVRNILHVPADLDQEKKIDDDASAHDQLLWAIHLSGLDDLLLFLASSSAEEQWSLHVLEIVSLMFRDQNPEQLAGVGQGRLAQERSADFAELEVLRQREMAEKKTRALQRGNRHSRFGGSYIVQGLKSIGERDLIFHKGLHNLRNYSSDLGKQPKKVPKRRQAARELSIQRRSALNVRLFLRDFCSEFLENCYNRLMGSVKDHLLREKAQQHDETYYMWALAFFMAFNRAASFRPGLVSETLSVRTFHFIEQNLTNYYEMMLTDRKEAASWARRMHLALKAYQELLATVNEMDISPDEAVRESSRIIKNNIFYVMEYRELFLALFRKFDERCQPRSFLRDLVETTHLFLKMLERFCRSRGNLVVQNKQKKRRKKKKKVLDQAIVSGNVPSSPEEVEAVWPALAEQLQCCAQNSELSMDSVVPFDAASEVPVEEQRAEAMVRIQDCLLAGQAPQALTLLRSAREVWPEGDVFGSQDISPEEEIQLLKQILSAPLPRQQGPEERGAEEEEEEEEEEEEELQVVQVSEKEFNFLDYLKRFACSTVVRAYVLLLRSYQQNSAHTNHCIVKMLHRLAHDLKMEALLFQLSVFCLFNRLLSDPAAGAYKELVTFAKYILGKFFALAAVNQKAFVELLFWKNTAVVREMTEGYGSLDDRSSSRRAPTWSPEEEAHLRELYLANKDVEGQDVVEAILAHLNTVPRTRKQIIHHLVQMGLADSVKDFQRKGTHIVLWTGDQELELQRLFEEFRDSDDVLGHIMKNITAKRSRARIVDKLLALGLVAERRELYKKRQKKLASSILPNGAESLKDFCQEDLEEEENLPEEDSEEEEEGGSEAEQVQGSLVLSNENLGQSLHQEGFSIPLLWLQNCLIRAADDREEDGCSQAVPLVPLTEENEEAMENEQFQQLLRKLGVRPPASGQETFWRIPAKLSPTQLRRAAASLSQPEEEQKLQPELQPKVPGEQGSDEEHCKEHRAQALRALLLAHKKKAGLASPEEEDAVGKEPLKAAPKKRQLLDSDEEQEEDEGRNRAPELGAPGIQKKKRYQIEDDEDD
Chain of UniProt Q96BS2 (Q96BS2 whole entry, looked up): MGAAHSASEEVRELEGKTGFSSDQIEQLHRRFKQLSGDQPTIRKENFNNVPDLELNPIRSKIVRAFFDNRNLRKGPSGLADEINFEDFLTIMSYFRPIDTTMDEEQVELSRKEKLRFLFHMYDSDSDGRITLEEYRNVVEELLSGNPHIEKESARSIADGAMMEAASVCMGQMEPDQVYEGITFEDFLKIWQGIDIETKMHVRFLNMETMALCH

Compound in this assay: C1=CC=C(C=C1)[C@H](COC2=CC3=C(C=C2)NC(=O)N3)NC(=O)C4=CC=CN(C4=O)CC5=CC(=C(C=C5)F)F
Kind of assay: log2 fold change, soluble protein after heating vs DMSO (PISA); higher = thermal stabilisation; K562 lysate, 10 uM; active = over 0.2 and 3.5 SD of the protein, either way, in both replicates (recomputed). The procedure, abridged:
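Thermal stability, expressed as log-two fold change relative to solvent controls, is given from duplicates. Crude K562 extract in PBS pH 7.4 with 1 mM MgCl2, at 1 mg/mL protein, was treated with 10 μM compound for 30 min and heated in aliquots for 3 min across 48°C-58°C. After pooling, adjustment to 0.5% NP-40 at 4°C and centrifugation at 21,000xg for 90 min, supernatant protein was measured by TMTpro 16plex LC-MS/MS with channel sums equalised.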
Take TTI1 (UniProt O43156): the log2 fold change was -0.004 (inactive).
The same measure for TRNAU1AP (UniProt Q9NX07): -0.068 (inactive); for TUBA1B (UniProt P68363): -0.006 (inactive); for TUBB (UniProt P07437): 0.025 (inactive).
Take TK1 (UniProt P04183): the log2 fold change is 0.006 (inactive).
In the case of TTLL12 (UniProt Q14166) it was -0.004 (inactive); in that of TPM4 isoform 2 (UniProt P67936), -0.059 (inactive); in that of TPP2 (UniProt P29144), 0.006 (inactive).
In the case of TTF2 (UniProt Q9UNY4) it was -0.092 (inactive); in that of TUBGCP5 (UniProt Q96RT8), -0.209 (inactive); in that of TUBAL3 (UniProt A6NHL2), -0.034 (inactive).
In the case of TMEM199 (UniProt Q8N511) it was 0.005 (inactive).
As to TESC (UniProt Q96BS2), the log2 fold change is 0.034 (inactive).
Regarding TRMT10A (UniProt Q8TBZ6), the log2 fold change is -0.046 (inactive).
In the case of TMPO (UniProt P42166) it was -0.013 (inactive); in that of TIMELESS (UniProt Q9UNS1), -0.013 (inactive).

The values are drawn from the supplement of paper PMC10849652.
